Data published in PubChem BioAssay (NCI).
This is part of a sample that, as a whole, favours compounds with a hit. Of some 79,000 tested, about 15% had one in any assay. The source made the active and inactive calls. Cut-off read from the data, not from the text of the source: active = growth inhibition above about 70%; inactive = the rest.

Columns and labels:
[1] = NCI Yeast Anticancer Drug Screen. Data for the rad52 strain (AID 147);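 note: 0% = growth of vehicle-treated control cultures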; settings: S. cerevisiae rad52 mutant growth inhibition, stronger effect = higher value
Method in brief: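 DNA repair-defective yeast; compound exposure; growth scored against vehicle controls.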

[2] = NCI Yeast Anticancer Drug Screen. Data for the wt1 strain (AID 149);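 note: 0% = growth of vehicle-treated wt1 cultures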; settings: S. cerevisiae wt1 strain (SPY 50644) growth inhibition, stronger effect = higher value
Method in brief: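 The wt1 strain was treated with compounds, and growth was compared with vehicle-treated cultures to give inhibition.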

[3] = NCI Yeast Anticancer Drug Screen. Data for the rad50EPP+ strain (AID 151);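 note: 0% = growth of vehicle-treated control cultures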; settings: S. cerevisiae rad50 mutant strain, stronger effect = higher value
Method in brief: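 rad50EPP+ yeast treated with test compounds. Readout: growth vs vehicle control.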

[4] = NCI Yeast Anticancer Drug Screen. Data for the mgt1 strain (AID 153); settings: S. cerevisiae mgt1 mutant growth inhibition, stronger effect = higher value
Method in brief: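 Growth inhibition relative to vehicle controls was scored for the mgt1 yeast strain after compound exposure.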

[5] = NCI Yeast Anticancer Drug Screen. Data for the rad50 strain (AID 155);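 note: 0% = growth of vehicle-only cultures of the same strain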; settings: S. cerevisiae rad50 strain growth inhibition, stronger effect = higher value
Method in brief: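 Cells are treated with compound, grown, and their growth is then scored against vehicle-only cultures of the same repair-deficient yeast strain.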

[6] = NCI Yeast Anticancer Drug Screen. Data for the mec2-1 strain (AID 157); settings: S. cerevisiae mec2-1 strain, stronger effect = higher value
Method in brief: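 Growth inhibition is read against vehicle-treated controls after compound exposure of the mec2-1 yeast strain, which is defective in DNA damage repair or cell cycle control.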

[7] = NCI Yeast Anticancer Drug Screen. Data for the rad14 strain (AID 159);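 note: 0% = growth of vehicle-treated control cultures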; settings: S. cerevisiae rad14 strain growth inhibition, stronger effect = higher value
Method in brief: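 Readout: yeast growth inhibition, referenced to vehicle-only cultures. Strain bears a defined alteration in DNA damage repair.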

[8] = NCI Yeast Anticancer Drug Screen. Data for the sgs1 mgt1 strain (AID 161);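 note: 0% = growth of cultures given vehicle only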; settings: S. cerevisiae sgs1 mgt1 strain, stronger effect = higher value
Method in brief: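 Yeast cells carrying a defined DNA-repair defect were exposed to test compounds. Growth inhibition was measured relative to vehicle-treated controls.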

[9] = NCI Yeast Anticancer Drug Screen. Data for the CLN2oe strain (AID 163);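 note: 0% = growth of vehicle-only control cultures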; settings: S. cerevisiae CLN2oe strain, stronger effect = higher value
Method in brief: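 Compound-treated yeast; growth vs vehicle ctrl = % inhibition. Genetically altered strain (cell-cycle control).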

[10] = NCI Yeast Anticancer Drug Screen. Data for the cln2 rad14 strain (AID 165);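 note: 0% = growth equal to vehicle treated cultures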; settings: S. cerevisiae cln2 rad14 strain, stronger effect = higher value
Method in brief: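 Growth inhibition, relative to vehicle-treated controls, is the read-out. The test organism is a yeast strain with defined genetic alterations, cln2 rad14.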

[11] = NCI Yeast Anticancer Drug Screen. Data for the bub3 strain (AID 167); settings: S. cerevisiae bub3 mutant strain, stronger effect = higher value
Method in brief: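 Part of a panel of yeast mutants defective in DNA damage repair or cell cycle regulation. Each strain is grown with compound, and inhibition is calculated relative to solvent-treated cultures.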

[12] = NCI Yeast Anticancer Drug Screen. Data for the wt2 strain (AID 169);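 note: 0% = growth of vehicle-treated yeast cultures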; settings: S. cerevisiae wt2 strain growth inhibition, stronger effect = higher value
Method in brief: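 Compound exposure of yeast; growth compared with vehicle controls; inhibition reported.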

[13] = NCI Yeast Anticancer Drug Screen. Data for the mlh1 strain (AID 171);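 note: 0% = growth of vehicle-treated control cultures of the same strain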; settings: S. cerevisiae mlh1 strain growth inhibition, stronger effect = higher value
Method in brief: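 Compounds are applied to a genetically altered yeast strain, and its growth is compared with that of vehicle-treated cultures to give percent inhibition.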

[14] = NCI Yeast Anticancer Drug Screen. Data for the mlh1 rad18 strain (AID 175); settings: S. cerevisiae mlh1 rad18 strain growth inhibition, stronger effect = higher value
Method in brief: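 Cells of a genetically altered yeast strain, deficient in DNA damage repair, were treated with compound. Their growth was then compared with that of vehicle-treated cultures to give inhibition.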

[15] = NCI Yeast Anticancer Drug Screen. Data for the rad18 strain (AID 177); settings: S. cerevisiae rad18 mutant growth inhibition, stronger effect = higher value
Method in brief: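 Compounds are applied to a repair-deficient yeast strain, and growth is compared with that of vehicle-treated cultures to give percent inhibition.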

[16] = at 5.0 µM (retest, dose inferred, filed as 0.5)
[17] = at 50.0 µM (retest, dose inferred, filed as 5.0)

Measured: growth inhibition

COc1ccc2c(c1)[nH]c1c(/C=C/c3ccccc3)nccc12
inactive: [1]; at 1.2 µM 9% | [1]; at 3.7 µM -8% | [1]; at 11.0 µM -2% | [1]; at 33.0 µM 50% | [2]; at 1.2 µM -34% | [2]; at 3.7 µM -32% | [2]; at 11.0 µM -18% | [2]; at 33.0 µM 41% | [3]; at 1.2 µM 0% | [3]; at 3.7 µM 7% | [3]; at 11.0 µM 13% | [3]; at 33.0 µM 46% | [4]; at 1.2 µM 9% | [4]; at 3.7 µM 3% | [4]; at 11.0 µM 18% | [5]; at 1.2 µM 31% | [5]; at 3.7 µM 29% | [5]; [16] 44% | [5]; at 11.0 µM 23% | [6]; at 1.2 µM -9% | [6]; at 3.7 µM -6% | [6]; [16] 42% | [6]; at 11.0 µM 1% | [7]; at 1.2 µM -29% | [7]; at 3.7 µM -25% | [7]; at 11.0 µM -22% | [8]; [16] -28% | [9]; at 1.2 µM -15% | [9]; at 3.7 µM -23% | [9]; at 11.0 µM -38% | [9]; at 33.0 µM 63% | [10]; [16] 40% | [11]; at 1.2 µM 12% | [11]; at 3.7 µM 19% | [11]; [16] -24% | [11]; at 11.0 µM 27% | [11]; at 33.0 µM 48% | [12]; at 1.2 µM -36% | [12]; at 3.7 µM -29% | [12]; at 11.0 µM -30% | [12]; at 33.0 µM 68% | [13]; at 1.2 µM -42% | [13]; at 3.7 µM -36% | [13]; at 11.0 µM -35% | [13]; at 33.0 µM 68% | [14]; [16] 29% | [15]; at 1.2 µM 11% | [15]; at 3.7 µM 0% | [15]; at 11.0 µM 6% | [15]; at 33.0 µM 67%
active: [1]; at 100.0 µM 97% | [2]; at 100.0 µM 97% | [3]; at 100.0 µM 78% | [4]; at 33.0 µM 94% | [4]; at 100.0 µM 98% | [5]; at 33.0 µM 78% | [5]; [17] 93% | [5]; at 50.0 µM 89.5% | [5]; at 100.0 µM 96% | [6]; at 33.0 µM 75% | [6]; [17] 93% | [6]; at 50.0 µM 92.1% | [6]; at 100.0 µM 98% | [7]; at 33.0 µM 71% | [7]; at 100.0 µM 97% | [8]; [17] 80% | [8]; at 50.0 µM 92.5% | [9]; at 100.0 µM 98% | [10]; [17] 74% | [10]; at 50.0 µM 70.7% | [11]; [17] 82% | [11]; at 50.0 µM 87.8% | [11]; at 100.0 µM 98% | [12]; at 100.0 µM 97% | [13]; at 100.0 µM 96% | [14]; [17] 95% | [14]; at 50.0 µM 89.5% | [15]; at 100.0 µM 97%
